Experimental data from paper PMC5540273 (PLoS ONE, 2017).

Tests used:
Details in all cases: concentration: 1 μM, replicates: in singlicate; n = 1
[1] = system: T1, MEK5
T1 construct: gene MAP2K5

[2] = system: T2, MEK6
T2 construct: gene MAP2K6

[3] = system: MELK
[4] = system: MERTK
[5] = system: MET
[6] = system: T3, MINK
T3 construct: gene MINK1

[7] = system: MKK7
[8] = system: MKNK1
[9] = system: MKNK2
[10] = system: T4, MLCK
T4 construct: gene MYLK3

[11] = system: T5, MLK1
T5 construct: gene MAP3K9

[12] = system: MLK2
[13] = system: MLK3
[14] = system: MRCKA
[15] = system: T6, MRCKB
T6 construct: gene CDC42BPB

[16] = system: MST1R
[17] = system: T7, MST1
T7 construct: gene STK4

[18] = system: T8, MST2
T8 construct: gene STK3

[19] = system: T9, MST3
T9 construct: gene STK24

[20] = system: MST4
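Further: KINOMEscan kinase panel screen.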

SMILES	%Inh [1]	%Inh [2]	%Inh [3]	%Inh [4]	%Inh [5]	%Inh [6]	%Inh [7]	%Inh [8]	%Inh [9]	%Inh [10]	%Inh [11]	%Inh [12]	%Inh [13]	%Inh [14]	%Inh [15]	%Inh [16]	%Inh [17]	%Inh [18]	%Inh [19]	%Inh [20]
Fc1cc(Cl)ccc1Nc1ccnc2cc(-c3ccc(CN4CCOCC4)o3)ccc12 [GW560109]	99.8%	0%	0%	28%	51%	58%	10%	13%	77%	0%	2%	0%	0%	13%	0%	0%	0%	0%	0%	0%
O=C(Nc1c(F)cccc1F)c1cc(C(=O)c2ccccc2F)c[nH]1 [GSK1326180]	20%	0%	0%	18%	0%	47%	0%	10%	0%	2%	3%	21%	0%	0%	0%	0%	2%	0%	0%	0%
CCNC(=O)/C=C/c1n[nH]c2cc(Sc3ccccc3C(=O)NC)ccc12	45%	0%	7%	20%	13%	56%	0%	0%	1%	0%	7%	7%	0%	0%	48%	8%	0%	0%	30%	0%
O=C(O)C(F)(F)F.O=c1[nH]ccc2nc(N[C@@H]3CCNC3)nc(Nc3ccc4c(c3)S(=O)(=O)CC4)c12 [GSK2181306]	99.9%	68%	92.2%	91.7%	26%	96.6%	0%	3%	24%	98.1%	79%	9%	61%	26%	54%	1%	95.9%	80%	96.6%	95.5%
Cl.O=C(Nc1ccc(Oc2ccc3[nH]c(NC(=O)c4ccco4)nc3c2)cc1)Nc1cc(C(F)(F)F)ccc1F [GW683134]	85%	0%	0%	99.6%	83%	0%	0%	46%	93.5%	15%	28%	28%	49%	15%	0%	41%	17%	0%	8%	0%
N#Cc1cnc2cc(-c3cnc(CNCCN4CCOCC4)s3)ccc2c1Nc1ccc(Oc2ccccc2)cc1 [GW664114]	99.9%	0%	15%	72%	7%	95.2%	6%	6%	6%	0%	78%	17%	83%	9%	0%	86%	20%	12%	34%	18%
NCCC(NC(=O)c1cc(Br)c(-c2ccnc3[nH]ccc23)s1)c1ccccc1.O=C(O)C(F)(F)F.O=C(O)C(F)(F)F (stereo not shown) [GSK1307810]	18%	8%	74%	25%	24%	55%	18%	32%	93.9%	85%	0%	0%	0%	86%	99.1%	29%	0%	4%	11%	23%
O=C(O)C(F)(F)F.O=c1[nH]ccc2nc(N[C@@H]3CCNC3)nc(Nc3cc(Cl)cc(Cl)c3)c12 [GSK2188764]	100%	34%	100%	51%	0%	97.6%	20%	0%	14%	99.1%	95.7%	0%	88%	24%	35%	11%	86%	80%	85%	91.1%
O=C1NC(=O)C(c2ccccc2Cl)=C1Nc1cccc(Cl)c1 [SB-342409]	53%	0%	0%	1%	0%	0%	23%	0%	18%	3%	0%	28%	0%	11%	14%	0%	3%	8%	0%	0%
COc1cc(Nc2nccc(N3CCC(NC(=O)Nc4ccc5c(c4)OCO5)C3)n2)cc(OC)c1OC (stereo not shown) [GSK1379766]	98.8%	0%	0%	40%	12%	0%	0%	14%	66%	0%	36%	0%	46%	11%	0%	39%	0%	32%	0%	0%
COC(=O)Nc1nc2ccc(Oc3ccc(CC(=O)Nc4cc(C(F)(F)F)ccc4F)cc3)cc2[nH]1 [GW680903]	31%	0%	0%	44%	0%	0%	8%	13%	3%	0%	0%	0%	0%	39%	0%	34%	0%	0%	4%	0%
CN(c1ccc2c(c1)nc(NCc1ccccc1)n2C)c1ccnc(Nc2ccc(CS(C)(=O)=O)cc2)n1.Cl [GW811603]	89%	0%	17%	36%	46%	0%	23%	54%	43%	0%	12%	17%	2%	11%	0%	23%	24%	2%	0%	0%
N#CC1(c2cccc(C(=O)Nc3cccc(Oc4ccc5nc(NC(=O)C6CC6)sc5n4)c3)c2)CC1	99.1%	18%	1%	80%	2%	54%	0%	40%	0%	36%	1%	22%	17%	0%	0%	0%	4%	8%	0%	4%
COc1cccc(-c2nc(-c3ccccc3)[nH]c2-c2ccncc2)c1 [SB-610250]	26%	100%	14%	9%	0%	10%	0%	22%	5%	0%	0%	0%	0%	41%	0%	23%	8%	0%	0%	0%
